Sampled rows, rich in hits. Any-hit rate of the full collection: about 2.4%.
D2 PAM-1: D2 dopamine receptor (human) potentiation; hit rate 0.34% among 340,000; potentiation, % at 10 µM; P14416; HEK293 T-REx D2, calcium flux, EC20 dopamine potentiation; AID 485347;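 active = potentiation over 3 SD above the plate norm, cut at about 30% in these data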; note: 0% is about no effect
Target sequence (P14416 whole entry, looked up): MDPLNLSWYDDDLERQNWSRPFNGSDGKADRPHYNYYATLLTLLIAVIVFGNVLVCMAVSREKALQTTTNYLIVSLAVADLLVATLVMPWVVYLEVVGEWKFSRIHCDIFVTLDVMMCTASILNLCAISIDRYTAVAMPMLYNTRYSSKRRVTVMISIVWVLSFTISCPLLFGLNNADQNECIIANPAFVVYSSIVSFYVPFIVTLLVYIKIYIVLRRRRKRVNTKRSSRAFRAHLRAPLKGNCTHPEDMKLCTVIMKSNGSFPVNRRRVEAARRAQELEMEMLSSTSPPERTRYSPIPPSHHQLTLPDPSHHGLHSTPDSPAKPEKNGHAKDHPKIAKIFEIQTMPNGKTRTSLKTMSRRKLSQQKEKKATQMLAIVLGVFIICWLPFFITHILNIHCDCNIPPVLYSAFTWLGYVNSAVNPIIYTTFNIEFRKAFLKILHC
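Cells plated with tetracycline inducer and held overnight at 30 C; calcium dye loaded 30–90 min at room temperature; baseline taken, compound added and read 180 s; EC20 dopamine then added and read 180 s.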
D2 ag-1: D2 dopamine receptor (human) agonism; P14416; activation, % at 2 µM; HEK293 T-REx D2 cells, calcium flux agonist mode; hit rate 0.53% among 340,000;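 active = activation over 3 SD above normal in the single-dose calcium agonist read, cut at about 30% in these data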; note: 0% is about no effect
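Calcium-flux readout, 1 cycle/sec over 180 s following compound pin transfer, in inducible HEK293 Trex D2 cells (force-coupled); dopamine controls included. Positive calcium responses during this window marked compounds as potential agonists.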
D2 PAM-2: potentiates the human D2 dopamine receptor allosterically | potentiation, % (test concentration not listed) | DiscoveRx D2 beta-arrestin cells, luminescence, 90 min; 100% = 57 uM dopamine signal | hit rate 0.23% among 360,000 | P14416; in the data active = potentiation above about 50%
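D2 cells co-treated with compound plus 50 nM dopamine (EC20) for 90 min at 37 deg C to detect potentiation. Beta-arrestin recruitment was read as enzyme-fragment luminescence after 1 h at ambient temperature. Full response was set by 57 uM dopamine.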
D2 antag: antagonists of human D2 dopamine receptor. P14416. HEK293 TREx D2 cells, calcium flux, dopamine EC80. inhibition, % at 10 µM. hit rate 2% among 340,000; in the data active = inhibition above about 30%; inactive = below that, where a call was filed; note: 0% is about no effect
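Antagonism is scored as inhibition of an EC80 dopamine-evoked calcium signal in a force-coupled, tetracycline-inducible HEK293 T-REx D2 line, with compound present 180 s before agonist.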
D2 ag-2: activates the human D2 dopamine receptor. P14416. DiscoveRx PathHunter D2 beta-arrestin, luminescence, 90 min; 100% = 57 uM dopamine signal. activation, % (test concentration not listed). hit rate 0.084% among 360,000; in the data active = activation above about 40%
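DiscoveRx PathHunter D2 beta-arrestin cells (2,100/well) attached overnight, then compound-stimulated 90 min at 37 C in HBSS/10 mM HEPES/0.1% Tween-20 buffer; beta-galactosidase complementation read by luminescence after 1 h at ambient temperature. Dopamine 57 uM final (EC100) as control.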
Numbers without * were called inactive; ? = inconclusive; . = no result shown.

SMILES	D2 PAM-1	D2 ag-1	D2 PAM-2	D2 antag	D2 ag-2
COc1ccccc1N(C)S(=O)(=O)c1ccc(C(=O)NCC2CCCCC2)cc1	-28	0	-3	80*	2
COc1ccc(OC)c(NC(=O)c2ccc(-c3cccs3)cc2)c1	2	3	-3	-3	9
CS(=O)(=O)Nc1ccc(C(=O)N2CCN(c3ccccc3F)CC2)cc1	-6	0	-3	63*	-2
COc1ccc(N2CCN(Cc3cc(=O)c(OCC(=O)Nc4ccccc4)co3)CC2)cc1	2	0	0	10	-3
CCOc1ccc(CNC(=O)C2CCCN(S(C)(=O)=O)C2)cc1OC (configuration not stated)	4	0	-7	52*	-1
Cc1ccc2nc(SC(Cc3cc(Cl)ccc3Cl)C(=O)O)[nH]c2c1 (configuration not stated)	3	1	.	.	.
CCc1ccc(S(=O)(=O)c2nnn3c2nc(NCCc2ccccc2)c2sccc23)cc1	0	2	.	.	.
O=C(CCN1C(=O)c2ccc([N+](=O)[O-])cc2C1=O)Nc1cccc(O)c1	5	-1	63*	-13	?
O=C(COC(=O)/C=C/c1cccc(F)c1)NNC(=O)c1ccccc1	4	0	-4	45*	6
Cc1ccc(NS(=O)(=O)c2cccc(C(=O)NC3CCN(Cc4ccccc4)CC3)c2)c(C)c1	.	.	-3	.	0
CC(C)(C)S(=O)(=O)N1C[C@@H]2CC/C=C\C/C=C\2[C@H]1CCO	.	.	.	.	1
O=C(CCN1CCCCC1)Nc1cccc(Br)c1	-11	0	-6	55*	-5
Cc1ccc(NS(=O)(=O)c2c(C)nc3sccn3c2=O)cc1	-2	1	-4	9	-1
O=C1CC(C(=O)Nc2ccccc2)N=C(N2CCCCC2)N1 (configuration not stated)	0	-1	-16	-29	-4
CCOc1cc2[nH]c(=S)n(Cc3ccc(C(=O)NCCN(CC)CC)cc3)c(=O)c2cc1OCC	-22	0	-24	50*	-1
CSc1nnc(CCNS(=O)(=O)c2ccccc2Br)n1C	-3	1	-2	34*	-2
O=C(CCCCCn1c(=S)[nH]c2ccc(N3CCOCC3)cc2c1=O)NCc1cccc(Cl)c1	39*	-1	-3	0	8
Fc1ccc(C2=NN(c3ccccc3)C(c3ccco3)C2)cc1 (configuration not stated)	18	-1	-4	-35	-9
O=C(Nc1nnc(SCC(=O)N2CCCCC2)s1)c1ccc(F)cc1F	-3	0	1	55*	3
COC(=O)c1ccccc1NC(=O)CSc1nnc(-c2ccc(C)cc2)o1	31*	1	.	7	.
O=C(NCC(O)c1ccc([N+](=O)[O-])cc1)Nc1ccccc1 (configuration not stated)	0	0	-12	6	-3
COCC(C)n1c(SCc2ccc(OC)c(F)c2)nc2ccccc2c1=O (configuration not stated)	.	.	9	.	3
COc1cc(O)c(C(CC(=O)N2CCCC(C)C2)c2ccc(N(C)C)cc2)c(OC)c1 (configuration not stated)	-4	0	-11	31*	-5
CN(CC1CCN(CCc2cccc(C(F)(F)F)c2)CC1)C(=O)c1ccc(F)cc1	-19	0	-26	58*	5
Cc1ccc(C(=O)OCCN(C)Cc2ccccc2)cc1	-19	2	-19	2	-4
SMILES	D2 PAM-1	D2 ag-1	D2 PAM-2	D2 antag	D2 ag-2
C=CC[N+](C)(C)CCCNC(=O)/C=N/O	-1	-1	-8	62*	-2
O=C(Cn1cc([N+](=O)[O-])cn1)NCCc1nc2ccccc2[nH]1	4	2	0	-1	-7
CC(=O)N(CCC1(C(C)C)CCOC(C)(C)C1)Cc1ccco1 (configuration not stated)	9	0	7	38*	0
O=C(COC(=O)COc1ccccc1)NC12CC3CC(CC(C3)C1)C2	19	0	-4	34*	-2
O=c1c(CN2CCN(Cc3ccccc3F)C(CCO)C2)coc2ccccc12 (configuration not stated)	1	9	-11	-19	3
O=C(CCNS(=O)(=O)c1cccs1)NC1CCN(Cc2ccccc2)CC1	-34	1	-12	41*	0
CC(=O)N1CCN(c2ccc(NCc3ccc(C)s3)cc2)CC1	12	1	5	50*	?
C=CCn1c(C)nnc1SCC(=O)Nc1ccccc1C(=O)NC1CC1	4	0	11	4	-3
CS(=O)(=O)N1CCN(c2ccc(NC(=S)NC(=O)c3ccccc3[N+](=O)[O-])cc2)CC1	-14	0	-13	33*	3
Cc1ccc(Cl)cc1S(=O)(=O)N1CCC(C(=O)NC2CCN(Cc3ccccc3)CC2)CC1	-22	3	-16	31*	-3
Cc1cccc(N2CCN(Cc3nc(-c4ccccc4Cl)oc3C)CC2)n1	-5	2	-7	40*	3
COc1ccc(Cl)cc1NC(=O)CNC(c1ccccc1)c1ccccc1	-2	1	-5	-6	-2
O=C(Nc1cccc(F)c1)c1ccc2c(c1)OCO2	.	5	-16	31*	-1
O=C(c1ccc(Br)s1)N1CCN(Cc2ccc3c(c2)OCO3)CC1	-23	0	-22	78*	0
CC1CN(S(=O)(=O)c2cccc(C(=O)NCc3ccccn3)c2)CC(C)O1 (configuration not stated)	.	.	-3	.	14
CCOc1cc(C(=O)Nc2ccc3c(c2)OCO3)ccc1OCCOc1ccccc1Cl	0	1	-9	32*	3
O=C(N/N=C/c1cc2c(cc1Br)OCO2)c1ccccn1	1	-1	1	15	-2
O=C(COC(=O)c1nsc(Cl)c1Cl)NC1CCCCC1	1	0	-1	-17	1
CCCCN1CC(COCc2ccccc2)Oc2ccccc2S1(=O)=O (configuration not stated)	.	.	-4	.	-3
COCCCNC(=O)c1c(-c2ccccc2)c(-c2ccccc2)nn(C)c1=O	-4	1	.	.	.
O=C(NCCS(=O)(=O)N1CCN(c2ccccc2F)CC1)c1ccco1	-3	-1	10	-3	-1
COc1ccc(OC)c(-c2nc3cc4ccccc4cc3nc2-c2ccccc2)c1	6	0	-7	0	-7
OCc1cn(-c2ccccc2)nc1-c1cc2ccccc2o1	4	-1	-6	45*	-3
CN(CCNC(=O)c1ccc(/C=N/O)nc1)Cc1ccccc1	-26	1	-36	61*	-6
CCC(CC)C(=O)N(C)c1c(C)nc2c(OCc3ccc(OC(F)F)cc3)cccn12	.	.	-1	.	12
OCCN(Cc1ccccc1)Cc1ccccc1O	-8	1	-5	-6	0
CCN(CC)CCn1c(=S)[nH]c2cc(C(=O)NCc3ccc(C)cc3)ccc2c1=O	-12	0	-14	36*	0
N/C(Cc1ccc(Cl)cc1)=N\OC(=O)Cc1ccc([N+](=O)[O-])cc1	2	-1	86*	-5	?
